Holding throughout (assay): log2 fold change, soluble protein after heating vs DMSO (PISA); higher = thermal stabilisation; K562 lysate, 10 uM; active = over 0.2 and 3.5 SD of the protein, either way, in both replicates (recomputed)
Compound in test [1]: NCC(=O)Nc1ccc(-n2nc(C(F)(F)F)cc2-c2ccc3c(ccc4ccccc43)c2)cc1
The method, boiled down:
(§1)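 Values give the log-two fold change in thermal stability against solvent controls, from duplicates. Crude K562 extract at 1 mg/mL protein, made by dounce homogenisation in PBS pH 7.4 with 1 mM MgCl2, was treated with 10 μM compound for 30 min. After 3 min heating across 48°C-58°C, aliquots were pooled, adjusted to 0.5% NP-40 at 4°C and centrifuged at 21,000xg for 90 min. The supernatant was measured by TMTpro 16plex LC-MS/MS with channel sums equalised.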

Compound in another test: c1cn2cc(-c3ccc4cn[nH]c4c3)nc(Nc3ccc(N4CCOCC4)cc3)c2n1 [entospletinib]
The method, boiled down: as §1

Compound in a further test: O=C(CCCCCCC(=O)Nc1ccccc1)NO [vorinostat]
The method, boiled down: as §1

Compound in another test: O=C(O)c1ccc2c(c1)nc(Nc1cccc(Cl)c1)c1ccncc12 [silmitasertib]
The gist of the method:
as §1

Compound in test [2]: O=C1NC(=O)C(c2cnc3ccccn23)=C1c1cn2c3c(cc(F)cc13)CN(C(=O)N1CCCCC1)CC2
The gist of the method:
as §1

Targets with a hit are over-represented here; the source holds about 8,800 in all. About 0.5% of all pairs of compound and target were hits. Values without a mark were called inactive.

We go through 25 targets from the supplement of paper PMC10849652.

Chain of UniProt P13533 (P13533 whole entry, looked up): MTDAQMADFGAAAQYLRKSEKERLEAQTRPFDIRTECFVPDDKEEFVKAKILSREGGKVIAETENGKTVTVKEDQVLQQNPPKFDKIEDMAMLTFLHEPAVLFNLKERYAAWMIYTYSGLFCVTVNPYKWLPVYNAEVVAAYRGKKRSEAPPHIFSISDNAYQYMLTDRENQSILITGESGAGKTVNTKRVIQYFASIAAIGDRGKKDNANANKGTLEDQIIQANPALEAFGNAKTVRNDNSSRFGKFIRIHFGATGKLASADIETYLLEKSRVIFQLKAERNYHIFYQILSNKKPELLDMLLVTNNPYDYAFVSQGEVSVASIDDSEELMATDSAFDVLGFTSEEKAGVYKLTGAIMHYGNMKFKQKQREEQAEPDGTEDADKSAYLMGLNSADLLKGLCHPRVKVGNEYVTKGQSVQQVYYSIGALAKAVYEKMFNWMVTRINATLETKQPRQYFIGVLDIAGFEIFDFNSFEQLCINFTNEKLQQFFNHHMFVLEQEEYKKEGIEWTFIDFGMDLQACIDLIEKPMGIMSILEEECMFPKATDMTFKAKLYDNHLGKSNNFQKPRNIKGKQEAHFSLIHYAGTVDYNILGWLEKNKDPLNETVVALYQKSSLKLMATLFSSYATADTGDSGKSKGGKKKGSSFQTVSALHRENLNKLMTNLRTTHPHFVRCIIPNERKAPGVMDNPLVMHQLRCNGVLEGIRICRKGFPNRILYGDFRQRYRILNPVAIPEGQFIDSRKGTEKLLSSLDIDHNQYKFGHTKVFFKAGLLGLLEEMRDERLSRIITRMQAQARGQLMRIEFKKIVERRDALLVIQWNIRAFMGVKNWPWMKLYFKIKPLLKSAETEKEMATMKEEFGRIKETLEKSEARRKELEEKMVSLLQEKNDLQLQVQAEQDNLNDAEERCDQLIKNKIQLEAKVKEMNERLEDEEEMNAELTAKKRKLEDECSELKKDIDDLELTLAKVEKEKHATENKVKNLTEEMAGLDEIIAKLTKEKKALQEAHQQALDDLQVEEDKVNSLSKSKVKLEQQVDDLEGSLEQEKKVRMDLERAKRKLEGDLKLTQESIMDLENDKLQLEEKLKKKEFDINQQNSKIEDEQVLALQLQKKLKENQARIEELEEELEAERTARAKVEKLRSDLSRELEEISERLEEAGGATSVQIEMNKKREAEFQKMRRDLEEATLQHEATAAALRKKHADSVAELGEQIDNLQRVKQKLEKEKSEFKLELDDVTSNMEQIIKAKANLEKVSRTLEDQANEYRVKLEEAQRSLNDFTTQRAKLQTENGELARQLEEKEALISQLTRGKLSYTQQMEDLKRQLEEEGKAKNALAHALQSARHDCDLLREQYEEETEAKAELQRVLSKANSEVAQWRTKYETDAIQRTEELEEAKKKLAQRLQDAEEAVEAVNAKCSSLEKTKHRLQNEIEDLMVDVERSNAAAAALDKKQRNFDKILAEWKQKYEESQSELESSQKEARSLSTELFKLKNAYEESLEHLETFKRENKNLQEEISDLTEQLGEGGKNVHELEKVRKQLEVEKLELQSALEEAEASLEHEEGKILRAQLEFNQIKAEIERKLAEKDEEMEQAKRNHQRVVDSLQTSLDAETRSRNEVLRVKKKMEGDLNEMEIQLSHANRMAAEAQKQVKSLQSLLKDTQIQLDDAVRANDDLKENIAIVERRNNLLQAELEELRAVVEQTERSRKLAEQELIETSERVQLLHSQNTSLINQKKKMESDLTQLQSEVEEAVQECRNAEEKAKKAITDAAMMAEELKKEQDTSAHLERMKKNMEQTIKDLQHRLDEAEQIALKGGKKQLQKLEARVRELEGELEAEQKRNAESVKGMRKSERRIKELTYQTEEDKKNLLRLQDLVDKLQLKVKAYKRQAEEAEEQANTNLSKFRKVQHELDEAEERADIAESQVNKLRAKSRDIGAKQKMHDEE
Chain of UniProt Q8TDX7 (Q8TDX7 whole entry, looked up): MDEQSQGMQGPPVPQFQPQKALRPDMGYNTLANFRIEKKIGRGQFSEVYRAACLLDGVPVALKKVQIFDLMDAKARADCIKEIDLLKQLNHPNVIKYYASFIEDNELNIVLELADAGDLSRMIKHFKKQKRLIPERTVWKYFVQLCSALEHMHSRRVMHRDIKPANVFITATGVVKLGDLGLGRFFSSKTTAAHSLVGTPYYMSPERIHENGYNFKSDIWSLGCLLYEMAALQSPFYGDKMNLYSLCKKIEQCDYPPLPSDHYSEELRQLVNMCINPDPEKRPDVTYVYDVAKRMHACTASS
Chain of UniProt Q9NPF4 (Q9NPF4 whole entry, looked up): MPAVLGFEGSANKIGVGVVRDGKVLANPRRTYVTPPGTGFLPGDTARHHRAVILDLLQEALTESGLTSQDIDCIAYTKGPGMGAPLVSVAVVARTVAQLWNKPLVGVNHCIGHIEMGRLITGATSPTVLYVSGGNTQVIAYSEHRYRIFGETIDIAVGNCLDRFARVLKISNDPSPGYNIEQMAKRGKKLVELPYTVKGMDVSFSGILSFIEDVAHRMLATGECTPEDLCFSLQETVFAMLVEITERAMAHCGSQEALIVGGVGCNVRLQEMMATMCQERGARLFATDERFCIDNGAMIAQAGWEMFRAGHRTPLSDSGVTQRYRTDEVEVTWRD
Chain of UniProt Q6N063 (Q6N063 whole entry, looked up): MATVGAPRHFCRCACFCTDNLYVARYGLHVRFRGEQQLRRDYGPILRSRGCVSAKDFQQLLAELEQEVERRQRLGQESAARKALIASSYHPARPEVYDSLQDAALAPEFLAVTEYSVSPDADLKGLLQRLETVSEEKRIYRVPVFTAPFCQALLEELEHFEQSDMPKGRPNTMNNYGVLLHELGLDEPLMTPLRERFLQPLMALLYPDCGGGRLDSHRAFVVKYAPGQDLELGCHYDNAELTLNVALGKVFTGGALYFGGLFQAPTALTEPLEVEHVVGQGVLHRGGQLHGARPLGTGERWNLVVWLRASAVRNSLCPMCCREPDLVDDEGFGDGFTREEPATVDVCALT
Chain of UniProt Q9UK39 (Q9UK39 whole entry, looked up): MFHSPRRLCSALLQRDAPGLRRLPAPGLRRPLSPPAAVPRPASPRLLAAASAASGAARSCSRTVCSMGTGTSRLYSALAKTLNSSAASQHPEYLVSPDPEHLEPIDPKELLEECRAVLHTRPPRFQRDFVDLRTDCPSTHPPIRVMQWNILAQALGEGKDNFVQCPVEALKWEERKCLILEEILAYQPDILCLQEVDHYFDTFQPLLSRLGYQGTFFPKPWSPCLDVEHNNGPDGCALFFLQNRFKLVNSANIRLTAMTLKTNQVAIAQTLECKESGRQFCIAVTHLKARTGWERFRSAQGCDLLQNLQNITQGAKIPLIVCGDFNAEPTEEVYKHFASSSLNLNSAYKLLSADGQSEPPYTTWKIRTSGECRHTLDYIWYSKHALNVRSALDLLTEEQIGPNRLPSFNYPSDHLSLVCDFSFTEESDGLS
Chain of UniProt Q9BZ23 (Q9BZ23 whole entry, looked up): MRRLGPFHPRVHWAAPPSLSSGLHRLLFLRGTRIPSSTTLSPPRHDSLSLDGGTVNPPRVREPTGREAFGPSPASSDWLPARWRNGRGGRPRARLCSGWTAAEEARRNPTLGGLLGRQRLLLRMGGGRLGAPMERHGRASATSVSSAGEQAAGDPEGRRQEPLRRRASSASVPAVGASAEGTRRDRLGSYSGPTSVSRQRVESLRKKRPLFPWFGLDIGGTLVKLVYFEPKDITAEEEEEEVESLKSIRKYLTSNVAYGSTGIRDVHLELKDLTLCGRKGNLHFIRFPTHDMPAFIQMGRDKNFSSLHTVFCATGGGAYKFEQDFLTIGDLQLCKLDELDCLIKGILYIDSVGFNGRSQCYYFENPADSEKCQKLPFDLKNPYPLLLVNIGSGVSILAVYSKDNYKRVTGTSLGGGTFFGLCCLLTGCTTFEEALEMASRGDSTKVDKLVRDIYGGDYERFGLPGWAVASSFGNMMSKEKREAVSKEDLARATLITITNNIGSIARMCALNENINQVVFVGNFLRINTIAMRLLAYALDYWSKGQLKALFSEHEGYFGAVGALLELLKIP
Chain of UniProt P47900 (P47900 whole entry, looked up): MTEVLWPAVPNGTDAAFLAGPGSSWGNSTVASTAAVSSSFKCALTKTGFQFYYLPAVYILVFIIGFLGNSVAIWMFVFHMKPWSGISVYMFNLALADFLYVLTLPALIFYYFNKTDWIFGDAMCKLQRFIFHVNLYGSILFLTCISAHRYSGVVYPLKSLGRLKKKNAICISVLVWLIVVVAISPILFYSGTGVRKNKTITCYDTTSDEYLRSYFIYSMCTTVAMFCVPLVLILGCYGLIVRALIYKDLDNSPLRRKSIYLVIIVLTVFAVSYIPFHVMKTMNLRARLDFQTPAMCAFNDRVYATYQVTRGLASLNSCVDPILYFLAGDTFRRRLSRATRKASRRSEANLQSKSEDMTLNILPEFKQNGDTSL
Chain of UniProt O60829 (O60829 whole entry, looked up): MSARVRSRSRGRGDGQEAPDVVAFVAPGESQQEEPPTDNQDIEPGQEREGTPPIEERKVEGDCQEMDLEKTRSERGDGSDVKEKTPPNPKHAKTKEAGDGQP
Chain of UniProt P80303 (P80303 whole entry, looked up): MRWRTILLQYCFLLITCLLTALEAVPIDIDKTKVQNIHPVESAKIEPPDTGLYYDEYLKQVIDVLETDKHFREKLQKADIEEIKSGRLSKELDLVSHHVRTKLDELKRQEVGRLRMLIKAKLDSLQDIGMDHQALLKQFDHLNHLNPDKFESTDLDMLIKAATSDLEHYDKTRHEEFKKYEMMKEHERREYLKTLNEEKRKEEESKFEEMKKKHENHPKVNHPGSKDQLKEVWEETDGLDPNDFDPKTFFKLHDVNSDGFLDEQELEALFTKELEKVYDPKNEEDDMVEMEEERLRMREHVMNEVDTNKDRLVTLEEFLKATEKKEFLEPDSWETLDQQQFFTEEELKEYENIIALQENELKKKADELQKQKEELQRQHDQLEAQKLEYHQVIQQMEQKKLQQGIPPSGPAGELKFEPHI

In the case of NAA16 (UniProt Q6N069), the log2 fold change in test [1] was 0.43; in the test with entospletinib, -0.018.

For the target NMT1 (UniProt P30419), the log2 fold change in test [1] is -0.35 (active); in the test with vorinostat, 0.028; with silmitasertib it was -0.03; in test [2], -0.036; with entospletinib it was 0.034.

Consider MYH11 isoform 2 (UniProt P35749), for which the log2 fold change was 0.014 in test [1]; 0.042 with vorinostat; 0.02 in the test with silmitasertib; -0.005 in test [2]; 0.013 with entospletinib.

For PANK2 (UniProt Q9BZ23), the log2 fold change was 0 in test [1], -0.012 in test [2] and -0.023 with entospletinib.

Regarding OSBPL1A (UniProt Q9BXW6), the log2 fold change is 0.128 with vorinostat, -0.19 in the test with silmitasertib and -0.14 in test [2].

For the target NCAPG2 (UniProt Q86XI2), the log2 fold change in test [1] is 0.002; with vorinostat, -0.598 (active); with silmitasertib, 0.015; in test [2], -0.016; with entospletinib, 0.009.

As to NSUN2 (UniProt Q08J23), the log2 fold change in test [1] was 0.004; with vorinostat, -0.42 (active); with silmitasertib, 0.03; in test [2], -0.007; with entospletinib, 0.011.

MYOM1 (UniProt P52179): the log2 fold change in test [1] was 0.062; with vorinostat it was 0.055; in the test with silmitasertib, 0.014; in test [2] it was 0.292; with entospletinib, 0.028.

In the case of NSA2 (UniProt O95478), the log2 fold change was 0.035 in test [1], -0.073 in the test with vorinostat, -0.042 in the test with silmitasertib and 0.208 in the test with entospletinib.

For the target NUCB2 (UniProt P80303), the log2 fold change in test [1] is 0; in the test with vorinostat it was 0.133; in the test with silmitasertib, -0.026; in test [2], -0.007; with entospletinib, -0.008.

MTHFD1, A0A384N5Y3: the log2 fold change in test [1] is 0.036; with vorinostat it was -0.243 (active); with silmitasertib, 0.056; in test [2], 0.028; in the test with entospletinib it was 0.026.

With OGFOD2 (UniProt Q6N063), the log2 fold change in test [1] is 0.023; with vorinostat it was -0.075; with silmitasertib, 0.038; in test [2] it was 0.022; with entospletinib, -0.001.

Turning to NEXN (UniProt Q0ZGT2), the log2 fold change is 0.144 in test [1], -0.335 with vorinostat, -0.038 with silmitasertib and 0.042 in the test with entospletinib.

On to MYLK (UniProt Q15746), for which the log2 fold change in test [1] is -0.312; in test [2], -0.294; in the test with entospletinib, -0.096.

Regarding P2RY1 (UniProt P47900), the log2 fold change with vorinostat is 0.04; with silmitasertib, 0.13; in the test with entospletinib, -0.064.

Turning to MRPS18A isoform 2 (UniProt Q9NVS2), the log2 fold change in test [1] is 0.008; with vorinostat, 0.021; in the test with silmitasertib it was 0.048; in test [2] it was 0.019; in the test with entospletinib it was -0.052.

For NOCT (UniProt Q9UK39), the log2 fold change is -0.886 (active) with vorinostat, 0.004 with silmitasertib, -0.036 in test [2] and -0.301 in the test with entospletinib.

For the target NEK7 (UniProt Q8TDX7), the log2 fold change in test [1] was -0.037; in the test with vorinostat, -0.338 (active); with silmitasertib it was 0.105; in test [2] it was 0.003; in the test with entospletinib, 0.012.

Turning to NFAT5 isoform 4 (UniProt O94916), in test [2], the log2 fold change was -0.062.

As to OSGEP (UniProt Q9NPF4), the log2 fold change was -0.001 in test [1]; -0.038 with vorinostat; -0.109 with silmitasertib; 0.016 in test [2]; 0.002 in the test with entospletinib.

Consider NRIP1 (UniProt P48552), for which the log2 fold change with vorinostat is 0.274; with silmitasertib, 0; in test [2] it was 0.06.

Turning to MXRA7 (UniProt P84157), the log2 fold change in test [1] is 0.118; in the test with vorinostat, 0.262; with silmitasertib it was -0.102; in test [2], 0.099; in the test with entospletinib, 0.021.

Turning to ORC1 (UniProt Q13415), the log2 fold change in the test with entospletinib is -0.047.

Regarding PAGE4 (UniProt O60829), the log2 fold change with vorinostat was -0.425 (active); with silmitasertib it was 0.06; in test [2], -0.074; in the test with entospletinib, -0.054.

Take MYH6 (UniProt P13533): the log2 fold change in the test with vorinostat was 0.209; with silmitasertib, -0.053; in test [2], 0.188; in the test with entospletinib it was 0.102.
